Source: PubChem (several laboratories)
Compounds with a hit are over-represented: about 2.5% of the library has one in this group of screens.
Bim-Mcl-1 = disrupts Bim peptide binding to human Mcl-1. Q07820. Bead-based flow cytometry, Bim peptide-Mcl-1 binding. inhibition, % at 10 µM. actives 0.1% (n = 190,000); in the data active = inhibition above about 40%;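 note: 0% = no compound tracer wells and 100% = peptide blocker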
Target sequence (Q07820 whole entry, looked up): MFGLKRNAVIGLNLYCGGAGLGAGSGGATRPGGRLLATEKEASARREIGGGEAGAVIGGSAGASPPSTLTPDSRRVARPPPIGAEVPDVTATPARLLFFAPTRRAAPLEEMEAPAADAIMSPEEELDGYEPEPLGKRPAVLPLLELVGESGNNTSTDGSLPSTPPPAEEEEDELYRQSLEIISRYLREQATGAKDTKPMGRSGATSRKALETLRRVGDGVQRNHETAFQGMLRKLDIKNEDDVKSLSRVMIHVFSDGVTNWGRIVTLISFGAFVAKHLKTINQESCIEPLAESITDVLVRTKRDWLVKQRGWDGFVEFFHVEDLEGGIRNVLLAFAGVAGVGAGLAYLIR
14-3-3 Bad inh = disrupts binding of bovine 14-3-3 zeta to phospho-Bad peptide; inhibition, % at 21.7 µM; TR-FRET 14-3-3zeta/Dy647-pBad peptide displacement, 1 h; AID 781; P63103; actives 0.71% (n = 220,000);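 active = inhibition above about 70%, limit read from the data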;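 note: 0% = full 14-3-3 plus peptide FRET controls and 100% = background without 14-3-3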
Target sequence (P63103 whole entry, looked up): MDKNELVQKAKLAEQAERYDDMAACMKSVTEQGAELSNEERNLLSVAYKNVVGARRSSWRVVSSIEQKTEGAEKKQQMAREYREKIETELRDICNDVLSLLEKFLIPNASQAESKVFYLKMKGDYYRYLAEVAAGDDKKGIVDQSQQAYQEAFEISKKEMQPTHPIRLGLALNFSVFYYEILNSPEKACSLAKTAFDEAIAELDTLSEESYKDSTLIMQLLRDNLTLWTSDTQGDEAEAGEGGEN
Mcl1 Bid PPI = Mcl-1/Bid interaction inhibition; inhibition, % at 21.7 µM; Q07820; AID 1021; TR-FRET Mcl-1/Bid-Dy647 peptide binding, 1536-well; actives 0.97% (n = 220,000);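 active = compounds that cut the binding signal by more than half at the single screening dose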;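 note: His-tagged Mcl-1 with europium anti-His antibody binding Bid BH3 peptide; 0% = Mcl-1 plus peptide wells and 100% = peptide-only wells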
Mcl1-Noxa inh = disrupts binding of human Mcl-1 to Noxa peptide. Q07820. TR-FRET Mcl-1/Noxa peptide binding, 2 h. inhibition, % at 21.7 µM. actives 1.5% (n = 220,000). AID 1022;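 active = compounds that cut the protein-peptide binding signal by more than 50% relative to plate controls in a single-dose test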;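 note: His-tagged Mcl-1 with rhodamine Noxa BH3 peptide and terbium anti-His antibody; 0% = Mcl-1 plus Noxa peptide wells and 100% = peptide-only wells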
MCL1 BIM primary = disrupts human MCL1 binding to BIM-BH3 peptide; GST-MCL1 / FITC-Bim-BH3 fluorescence polarization; AID 2057; actives 0.68% (n = 320,000); inhibition, % at 10.9 µM; Q07820;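 active = inhibition above the mean inhibition of all tested compounds plus 3 SD, set per campaign, cut at about 40% in these data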;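 note: 0% = DMSO wells and 100% = unlabeled Bim-BH3 peptide control; higher means more loss of mP so more displacement of Bim peptide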
BCLXL inh confirm = Bcl-xL (human) inhibition, MCL1 counter-screen confirmation | shares compounds with MCL1 BIM primary | GST-Bcl-xL / FITC-Bim BH3 peptide FP binding | inhibition, % at 10.9 µM | actives 54% (n = 1,700);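 active = inhibition above a cutoff equal to the mean inhibition of all tested compounds plus 3 SD, cut at about 30% in these data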;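 note: 0% = DMSO wells and 100% = unlabeled Bim BH3 control peptide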
MCL1 BIM confirm = MCL1-BIM-BH3 interaction inhibition, confirmation; shares compounds with MCL1 BIM primary; GST-MCL1 / FITC-Bim-BH3 fluorescence polarization; inhibition, % at 10.9 µM; actives 61% (n = 1,700); AID 2168;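 active = inhibition above the average of all tested compounds plus 3 SD, cut at about 40% in these data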;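 note: 0% = DMSO wells and 100% = unlabeled Bim-BH3 control peptide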
The depositor's hits bear a star; / = no result shown; + = active, no number; [ ] = dose if it differs, or a comment.

SMILES	Bim-Mcl-1	14-3-3 Bad inh	Mcl1 Bid PPI	Mcl1-Noxa inh	MCL1 BIM primary	BCLXL inh confirm	MCL1 BIM confirm
COc1ccc(C(C)=O)cc1COC(=O)c1cnc(Cl)c(Cl)c1	0.0	2.1	25.1	-21.7	-5.3	/	/
COc1ccc(/C=C2\CCCc3c2nc2ccccc2c3C(=O)O)cc1OC	/	3.7	-24.8	29.7	159.1*	170.0*	190.6*
COc1ccc(OC)c(Nc2nc(-c3cccs3)cs2)c1	-4.0	-19.5	-71.5	28.7	1.2	/	/
O=C(CCn1nc(-c2ccccc2)c2ccccc2c1=O)Nc1cccnc1	-1.0	-4.8	-20.8	-6.0	5.6	/	/
O=C(O)c1ccc(N2C(=O)/C(=C/C=C/c3ccccc3)SC2=S)cc1	-2.0	-8.1	-55.7	1.3	40.2*	5.8	14.4
COc1ccc(/C=N/N=C2/CC(C)(C)Cc3n[nH]c(=O)cc32)cc1	1.0	-6.0	-47.3	16.8	155.2*	49.5*	63.4*
O=C(C1=C(O)C(=O)N(c2nc3ccc(Cl)cc3s2)C1c1ccco1)c1ccco1 (configuration not stated)	/	/	/	/	56.6*	26.1	47.6*
COc1cc(SSc2cc(OC)cc([N+](=O)[O-])c2N)c(N)c([N+](=O)[O-])c1	/	7.6	-13.4	75.3*	54.8*	30.6*	52.9*
Cc1ccc(CNc2ccc3c(c2)OCO3)cc1	6.0	37.7	-41.8	24.6	158.6*	106.0*	134.9*
O=C1c2cccc3c(N4CCCCC4)ccc(c23)C(=O)N1c1ccc(O)cc1	2.0	18.4	-50.1	15.2	68.5*	59.6*	71.5*
O=C(NCc1ccco1)c1c2c(nc3ccccc13)CCC2	-3.0	/	-40.7	102.4*	58.0*	29.6	67.9*
Cc1ccc(Cn2c(SCCN3CCCCC3)nc3c2c(=O)[nH]c(=O)n3C)cc1	-7.0	-18.1	1.2	23.4	8.4	/	/
Cc1ccc(C2C3CN(C(C)C)CC=C3C(C#N)=C(N)C2(C#N)C#N)cc1 (configuration not stated)	-6.0	-0.3	-39.1	7.7	116.3*	59.4*	104.2*
CC(C)c1ccc(C(CC(=O)c2ccc(Cl)cc2)C(=O)O)cc1 (configuration not stated)	-3.0	-3.5	-6.2	-2.9	6.3	/	/
CCCCC1=CC2=CC(=O)C(C)(OC(=O)C3CCCC3)C(=O)C2=CO1 (configuration not stated)	/	-0.6	-54.5	39.9	31.7	/	/
CSc1nc2ccc(NC(=O)C3CC(=O)N(Cc4ccco4)C3)cc2s1 (configuration not stated)	-2.0	-5.5	-65.0	-8.1	3.0	/	/
Cc1ccccc1-n1c(SCc2c(C)noc2C)nnc1-c1ccncc1	0.0	-5.5	-33.9	18.2	-12.1	/	/
Cc1cc(C(=O)COc2cccc3cccnc23)c(C)n1C	-4.0	-9.2	-57.0	-3.6	177.0*	14.4	8.3
Cc1ccc(C)c(S(=O)(=O)C(C#N)c2nc3ccccc3nc2N2CCOCC2)c1 (configuration not stated)	-7.0	12.5	5.9	21.0	13.3	/	/
O=C(OCC(=O)c1ccc[nH]1)c1ccc(S(=O)(=O)N2CCCCC2)cc1	-3.0	12.8	-2.6	2.2	/	/	/
COc1ccc2nc(N3CCCC3)c(C#N)cc2c1	0.0	-3.2	1.4	5.3	66.9*	115.0*	130.0*
CCOc1ccc(S(=O)(=O)NCc2ccncc2)cc1NC(=O)c1ccccc1	/	/	/	/	1.7	/	/
CCOC(=O)CN1C=C(c2ccc3ccccc3n2)C(C[N+](=O)[O-])c2ccccc21 (configuration not stated)	-3.0	-1.5	-8.0	-1.2	105.7*	138.4*	171.6*
Nc1ccc(Nc2ccccc2)c(S(=O)(=O)O)c1	/	50.1	-19.8	41.1	41.5*	47.9*	78.0*
CCOC(=O)N1CCc2c(sc(NC(=O)CCS(=O)(=O)c3ccccc3)c2C(N)=O)C1	/	/	/	/	47.6*	12.5	17.8
SMILES	Bim-Mcl-1	14-3-3 Bad inh	Mcl1 Bid PPI	Mcl1-Noxa inh	MCL1 BIM primary	BCLXL inh confirm	MCL1 BIM confirm
CCOC(=O)/C=C1/N(C)c2ccccc2C1(C)C	/	3.5	-70.6	1.4	-2.1	/	/
O=C1NC(=S)N/C1=C/c1cc2c(cc1[N+](=O)[O-])OCO2	/	/	/	/	67.1*	9.7	13.6
Cc1ccc(N2C(=O)C3C4C=CC(CC4)C3C2=O)cc1[N+](=O)[O-] (configuration not stated)	/	/	/	/	-3.5	/	/
COC(=O)c1ccccc1NC(=O)C/C(C)=N/NC(=O)Cc1ccc(Cl)cc1	/	/	/	/	53.4*	-1.5	25.2
CC(C)(O)C#Cc1ccc(C(=O)N2CCN(c3ccccc3)CC2)cc1	-2.0	-16.9	-58.1	3.3	1.2	/	/
O=C1N=C(N2C=CC(=C3C=CNC=C3)C=C2)/C(=C/N=NC(=O)c2ccccc2O)S1	/	/	/	/	114.7*	84.0*	114.0*
COc1cc(/C=C(\C#N)c2nc3ccccc3[nH]2)cc(Br)c1OCc1ccccc1	-3.0	17.5	9.0	29.9	-31.3	/	/
COc1ccc(C(C)=O)cc1CC(=O)NCCCn1ccnc1	/	/	/	/	-5.0	/	/
CN(C(=O)CN1C(=O)c2cccc(N)c2C1=O)C1CCCCC1	/	/	/	/	72.9*	56.5*	77.2*
CCOc1cccc(=O)c2c(C)n(-c3ccc(C(=O)O)cc3)c(C)c12	0.0	-11.4	-51.4	14.4	86.2*	36.0*	53.3*
Cc1ccc(N2C(=O)[C@@H]3[C@H](C2=O)C2c4ccccc4C=CN2[C@@H]3C(=O)c2ccco2)c(C)c1 (some centres not stated)	/	/	/	/	62.7*	44.5*	58.8*
COC(=O)c1cc2n3ccccc3c(C)c(-c3ccccc3)c-2c1C(=O)OC	-1.0	-14.8	-15.5	-1.2	119.5*	111.2*	139.8*
C=CCNc1nnc(SC2CC(=O)N(c3ccc(OC)cc3)C2=O)s1 (configuration not stated)	-1.0	-8.1	-78.4	14.3	3.9	/	/
C/C(O)=c1/ccc2cccc3nc(C)nc1c23	3.0	-0.2	-27.6	1.4	61.2*	62.4*	56.8*
COc1ccccc1-n1c(-c2ccccc2)c[nH]c1=S	3.0	-10.7	-38.2	14.7	/	/	/
O=C1CC(c2ccc(O)c(O)c2)Oc2c1ccc(O)c2O (configuration not stated)	/	48.7	-86.4	106.2*	70.3*	20.4	77.7*
Cc1nn(-c2ccc(F)cc2)c(Cl)c1C(=O)N(C)CC(=O)Nc1cccc(F)c1	/	/	/	/	1.3	/	/
Fc1ccc(NCc2cccnc2)cc1F	-1.0	23.0	32.8	15.1	70.9*	69.8*	90.5*
O=C(CNc1ccc2c(c1)OCO2)N/N=C\c1ccccc1Cl	-6.0	-2.5	-9.4	19.9	16.1	/	/
COc1ccccc1-n1c(C)c2c(OC)cccc(=O)c2c1C	0.0	-16.0	-39.4	23.4	40.4*	21.4	23.7
CCN(CC)C(=O)Oc1ccc2c(c1)O/C(=C\c1ccco1)C2=O	/	/	/	/	1.2	/	/
CC(=O)Oc1ccc2c(c1)Oc1cc(OC(C)=O)ccc1C21OC(=O)c2ccccc21	/	20.3	-7.2	4.0	+	153.9*	186.1*
O=C(CN1C(=O)C2C3CCC(C3)C2C1=O)NCc1ccco1 (configuration not stated)	4.0	-12.5	-31.0	8.9	52.8*	7.2	8.5
